In ChEMBL document CHEMBL4513216, “Probing the Open Global Health Chemical Diversity Library for Multistage-Active Starting Points for Next-Generation Antimalarials” (ACS Infect Dis, 2020) one finds INHIBITION data, which are given here for 70 compounds.

The whole screen tested about 69,000 compounds, of which about 8,600 (12%) showed an effect of 50% or more. The sample holds strong results, similar compounds and a random draw of the others, so the mix is not that of the screen.

This experiment has as its system Plasmodium berghei. Put plainly: Screen against P. berghei liver stage (PbLuc), transformed with Luciferase, at 10uM. Format: functional, HepG2. The following applies: tested at 10 uM.
Regarding `Cc1ccsc1CNC(=O)NC(C)c1ccc2c(c1)CCC(=O)N2` (stereo not given), the INHIBITION is reported as -121%.
The same measure for `Cc1c(C2CCCN(C(=O)C3CC3)C2)n2c(nc1=O)CCC2` (stereo not given): 28.4%.
Take `Cc1cc(C)n(CCNc2ncnc3c2NC(=O)CN3)n1`: the INHIBITION was found to be 44.1%.
The same measure for `Cc1nccn1-c1ccc(NC(=O)C2CCCN2Cc2c[nH]cn2)cc1` (stereo not given): 36.2%.
With `CC(C)c1nc(-c2cc(C(=O)NCCN(C)C)c3ccccn23)cs1`, the INHIBITION was found to be -2.41%.
The same measure for `Cc1ccc(F)cc1S(=O)(=O)N1C[C@@H](C)[C@@](C)(O)C1`: 43.6%.
The same measure for `CN(C)C(=O)COCC1CN(Cc2cccs2)Cc2ncn(C)c21` (stereo not given): -47.8%; for `CCc1nnc2n1CCN(C(=O)c1cc3ccc(C)cc3[nH]1)C2`: 23.7%.
The same measure for `O=C([C@H]1COC[C@H]2CN(C3CCCCC3)C[C@H]21)N1CCOCC1`: 31.2%; for `CN(C)C(=O)c1sc2ncccc2c1C1CNCCO1` (stereo not given): 12.8%.
As for `Cc1cccc(CN(Cc2ccccn2)S(=O)(=O)N(C)C(C)C)c1`, the INHIBITION is -12.4%.
To `CC(C)Cc1nnc(NC(=O)NC(CCO)c2cccs2)s1` (stereo not given) belongs 36%.
For `CN1CCN(Cc2cnc3n2CCN(C(=O)c2ccccn2)C3)CC1`, the INHIBITION amounted to 40.4%.
To `O=C(NCCn1ccc(-c2ccncc2)n1)c1ccc2c(c1)OCO2` belongs 64.5%.
Take `Cn1ccnc1SCCNc1nccc(C(F)(F)F)n1`: the INHIBITION was -1.16%.
The same measure for `Cc1cn2c(n1)CCC(NC(=O)c1csc(C(C)C)n1)C2` (stereo not given): 19.5%; for `O=C(Cc1cccc(F)c1)NCCNCc1cccnc1`: 33.3%.
To `c1cncc(-c2ncnc3c2CCN(Cc2cccs2)CC3)c1` belongs -49.8%; to `Cc1nn(C)c2c(N3CCCC3)nc(C3CC3)nc12`, 34.5%.
To `COc1cc(N2CCC3(CCN(Cc4csc(C)n4)C3)CC2)ncn1` belongs 55.7%; to `N#Cc1cccnc1OC1CCNCC1`, 5.58%; to `Cc1occc1C(=O)N1CCCn2cnc(CN3CCCC3=O)c2C1`, 34.2%.
For the compound `O=S(=O)(C1CC1)N1Cc2[nH]nc(COCC3CC3)c2C1`, the INHIBITION was determined as 36.4%.
To `C=C(C)CN1CCN(Cc2nccn2C)C(C)C1` (stereo not given) belongs 42.45%; to `Cc1nccn1-c1ccc(CNC(=O)c2ccc[nH]2)cn1`, 10.5%; to `CN1CCN(C)C(c2nnc3ccc(C(=O)N4CCOCC4)cn23)C1` (stereo not given), 8.03%.
To `COc1cccc(OCC(=O)N2CCC3(CC2)[C@H](O)C[C@@H]3OC)c1` belongs -14.1%.
To `Cc1cn2c(n1)CCC(NC(=O)c1[nH]nc(C)c1Br)C2` (stereo not given) belongs 64.7%; to `Cc1cccc(CN2C(=O)C[C@@H]3[C@@H]2CCN3Cc2ccsc2)n1`, 46.9%.
As to `COCCc1noc(C2CCCN(c3ncnc4c3CCC4)C2)n1` (stereo not given), the INHIBITION came out at 78.8%.
On to `c1cncc(CNc2cccc(OCCN3CCCCC3)c2)c1`, for which the INHIBITION worked out at 68%.
The same measure for `Cc1cc(CN(C)C(=O)Nc2ccccc2C)no1`: 67.1%.
The same measure for `CC(C)C(=O)N1CCN(CCOc2cccc(C#N)c2)CC1`: 39.2%; for `Cn1cc(NC(=O)N2CCC2c2ccccc2)ccc1=O` (stereo not given): 6.1%.
To `Fc1ccc(CNCCn2cccn2)c(F)c1` belongs -13.3%.
With `CCc1ccc(C(=O)NC2CCc3nc(C)cn3C2)o1` (stereo not given), the INHIBITION was 2.75%.
To `Cc1noc(C2CCCN(C(=O)c3cncc(Br)c3)C2)n1` (stereo not given) belongs -27.8%.
Regarding `Cc1cc(C)n(-c2ccc(C(C)NS(N)(=O)=O)cc2)n1` (stereo not given), the INHIBITION is 37.1%.
To `CC(C)OC[C@H]1CCC[C@]12CN(S(=O)(=O)c1cn(C)cn1)CCO2` belongs 1.7%; to `Cc1cc(C(=O)N2CCN(c3ccncc3Cl)CC2)n(C)n1`, 10.3%; to `Cc1nnn2c1COC(CNCc1ccccn1)C2` (stereo not given), 39.3%.
The same measure for `CCc1cnc(N2CCC3(CC2)CN(c2cccnc2)C(=O)CO3)nc1`: 47.2%; for `CCN1CCC(CC(=O)N(C)CC(=O)c2ccc(O)cc2)CC1`: 55%.
To `CC(C)c1cc(C(=O)N2CC[C@@H](c3ccc4c(c3)OCO4)[C@H](O)C2)[nH]n1` belongs 15.6%.
In the case of `c1cnn(CCCO[C@@H]2CN(C3CCOCC3)[C@@H]3CCCO[C@@H]32)c1`, the INHIBITION is on record as -40.9%.
`O=C(c1[nH]nc(C2CC2)c1Cl)N1CCCC1`: the INHIBITION is given as -46.7%.
Turning to `CN(C)[C@@H]1CN(C(=O)c2ccc3ccccc3n2)C[C@H]1O`, the INHIBITION was 14.7%.
The same measure for `N#Cc1ccc(NCc2cccnc2N2CCC(C(N)=O)CC2)cn1`: 57.3%; for `COc1cccc(S(=O)(=O)N2CCn3cnc(COCC4CC4)c3C2)c1`: 15.9%; for `Cc1ccc(CN2C[C@@H]3[C@@H](C(=O)NCC4CC4)CCS(=O)(=O)[C@@H]3C2)cc1`: -21.1%.
As for `CCCN1C[C@@H]2CC[C@H]1CN(c1nnc(C(C)C)s1)C2`, the INHIBITION came to -11.9%.
To `CC(C)c1noc(CN2CCC(c3nc4cc(Cl)ccc4o3)CC2)n1` belongs 67.9%.
The same measure for `Cc1cscc1C(=O)N1CCCC1CC(=O)c1cnn(C)c1` (stereo not given): 12.7%; for `Cc1ccc2ncnc(N3CCOCC3c3c(C)nn(C)c3C)c2c1` (stereo not given): 30%.
The same measure for `O=C(c1cc(=O)n(-c2ccccc2)[nH]1)N1CCCC(c2ccn[nH]2)C1` (stereo not given): 55%.
As to `O=C(c1csc(-c2ncccn2)n1)N1CCCC1Cn1cccn1` (stereo not given), the INHIBITION was 41.5%.
To `Cc1nc(C(Cc2ccsc2)NC(=O)CN2CCOCC2)sc1C` (stereo not given) belongs 30.45%; to `O=C(NC1CC1)c1cc(C2CC2)nc2onc(C3CCNCC3)c12`, 24.2%.
With `COCC(c1cccc(C(F)(F)F)c1)N(C)C(=O)c1cc(C)no1` (stereo not given), the INHIBITION is -16.4%.
To `Cc1nn(C)c(C)c1CC(=O)N1CCC(Nc2cccnn2)CC1` belongs 53.5%; to `Cc1nn(CC(=O)O)c(C)c1NS(=O)(=O)c1cccc2ccccc12`, 2.97%; to `O=C(c1cnccn1)N1C[C@H]2CC[C@@H](C1)N(C(=O)Cc1ccsc1)C2`, 28.5%.
The same measure for `O=C(Cn1ccnc1)N1C[C@@H]2CC[C@H](Oc3cccc(F)c3)[C@@H]2C1`: 1.5%; for `COc1ccc(-n2ccc(C(=O)N(CCN(C)C)C(C)C)n2)cc1`: 18.2%; for `COc1ccc(NC(=O)C2OC(c3cccs3)=NN2C(C)=O)cc1` (stereo not given): 28.3%.
The same measure for `Cn1ncc2c(NC3CCCN(C(=O)C4CC4)C3)nc(C(C)(C)C)nc21` (stereo not given): 62.9%; for `CS(=O)(=O)c1nnc(NC(=O)CCc2cc(F)ccc2F)[nH]1`: 43.7%; for `CC(C)(O)CCc1cccc(C(=O)NCc2cnn3cccnc23)c1`: 54.5%.
Turning to `COc1ccc(C(=O)NCCN(C)C)c(I)c1`, the INHIBITION amounted to -0.217%.
The same measure for `CN1C(=O)COc2ccc(C(=O)Cn3cnc4ccccc4c3=O)cc21`: -35.1%.
